Source: PubChem BioAssay (NCI)
Where “and” joins values, the source holds several entries; their conditions need not be identical. Identical values can stand only once. Compounds without any hit were thinned out: in the full panel of roughly 83,000, 20% have a hit.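 Activity criterion: percent growth below 10, measured after cells in 96-well plates were exposed to a single compound concentration for 48 hours.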 Calls of active or inactive are those of the source.

Columns and labels:
Experiment in all cases: NCI-60 one-dose screen, 48 h (100 = growth as untreated, 0 = no growth, -100 = all killed)
NCI-H23 lung = settings: 10 µM unless noted
NCI-H226 lung = settings: 10 µM unless noted
HOP-62 NSCLC = settings: 10 µM unless noted
NCI-H460 lung = settings: 10 µM unless noted
NCI-H522 lung = settings: 10 µM
A549/ATCC NSCLC = settings: 10 µM unless noted
786-0 renal = settings: 10 µM unless noted
COLO 205 colon = settings: 10 µM unless noted
DU-145 prostate = settings: 10 µM unless noted
K-562 leukemia = settings: 10 µM unless noted
MALME-3M melanoma = settings: 10 µM unless noted
MDA-MB-231 breast = settings: 10 µM unless noted
RXF 393 renal = settings: 10 µM unless noted
SF-268 CNS = settings: 10 µM unless noted
SF-295 CNS = settings: 10 µM unless noted
SF-539 CNS = settings: 10 µM unless noted
UACC-257 melanoma = settings: 10 µM unless noted
M14 melanoma = settings: 10 µM unless noted
NCI-H322M lung = settings: 10 µM unless noted
HOP-92 NSCLC = settings: 10 µM

Measured: growth

CC(C)(O)C(=O)O
inactive: NCI-H23 lung 106% | NCI-H226 lung 102% | HOP-62 NSCLC 99.9% | NCI-H460 lung 103% | NCI-H522 lung 103% | A549/ATCC NSCLC 102% | 786-0 renal 95.4% | COLO 205 colon 104% | DU-145 prostate 94.5% | K-562 leukemia 123% | MALME-3M melanoma 88.4% | MDA-MB-231 breast 86.4% | RXF 393 renal 113% | SF-268 CNS 103% | SF-295 CNS 103% | SF-539 CNS 101% | UACC-257 melanoma 99.8% | M14 melanoma 101%

CC(C)NCC(O)c1ccc(O)c(O)c1 (stereo unspecified)
inactive: NCI-H23 lung 98.6% and 68.3% and 98.2% | NCI-H226 lung 88.4% and 114% and 98.8% | NCI-H322M lung 92.1% and 96.7% and 106% | HOP-62 NSCLC 97.9% and 90.6% and 86.7% | HOP-92 NSCLC 60.1% and 59% and 68.4% | NCI-H522 lung 82.4% and 140% | A549/ATCC NSCLC 106% and 119% and 103% | 786-0 renal 94.9% and 90.6% and 99.7% | COLO 205 colon 107% and 114% and 104% | DU-145 prostate 110% and 119% and 103% | K-562 leukemia 112% and 101% | MALME-3M melanoma 101% and 88.7% and 141% | MDA-MB-231 breast 84% and 78.9% and 85.1% | RXF 393 renal 103% and 105% | SF-268 CNS 102% and 106% and 86.6% | SF-295 CNS 108% and 110% and 105% | SF-539 CNS 95.9% and 87.7% and 85.6% | UACC-257 melanoma 109% and 102% | M14 melanoma 98.1% and 96.8% and 113%

Cc1ccc(=O)[nH]n1
inactive: NCI-H23 lung 97.8% and 98.7% | NCI-H226 lung 102% and 100% | NCI-H322M lung 104% and 103% | HOP-62 NSCLC 110% and 91.9% | NCI-H460 lung 105% and 107% | NCI-H522 lung 108% and 96.2% | A549/ATCC NSCLC 102% and 91.4% | 786-0 renal 111% | COLO 205 colon 111% and 115% | DU-145 prostate 101% and 116% | K-562 leukemia 99.7% and 97.2% | MALME-3M melanoma 112% and 106% | MDA-MB-231 breast 118% | RXF 393 renal 105% | SF-268 CNS 99.4% and 103% | SF-295 CNS 113% and 101% | SF-539 CNS 110% and 109% | UACC-257 melanoma 101% and 94.1% | M14 melanoma 111% and 110%

CC1(C)COC(=S)N1
inactive: NCI-H23 lung 101% | NCI-H226 lung 94.5% | NCI-H322M lung 101% | HOP-62 NSCLC 99.8% | NCI-H522 lung 85.2% | A549/ATCC NSCLC 104% | 786-0 renal 99.7% | COLO 205 colon 124% | DU-145 prostate 114% | K-562 leukemia 91.7% | MALME-3M melanoma 104% | MDA-MB-231 breast 96.5% | RXF 393 renal 98.8% | SF-268 CNS 107% | SF-295 CNS 98.4% | SF-539 CNS 107% | UACC-257 melanoma 99.6% | M14 melanoma 101%

CCCCCCCCCCNC(=O)CI
inactive: NCI-H226 lung 76.7% | NCI-H322M lung 96.8% | DU-145 prostate 99.1% | SF-268 CNS 37.1% | SF-539 CNS 39.1% | UACC-257 melanoma 66.3%
active: NCI-H23 lung -48.8% | HOP-62 NSCLC -20.8% | HOP-92 NSCLC -79% | 786-0 renal -81.2% | COLO 205 colon -20% | K-562 leukemia 0.309% | MDA-MB-231 breast 9.39% | RXF 393 renal -86.5% | M14 melanoma -24.8%

CCCCCCCCCCCCCCCCC(C(=O)O)C(O)(CC(=O)O)C(=O)O (stereo unspecified)
109% (inactive) and -20.3% (active): SF-539 CNS
108% (inactive) and -8.6% (active): MALME-3M melanoma
105% (inactive) and -38.2% (active): NCI-H23 lung
105% (inactive) and 4.08% (active): NCI-H460 lung
102% (inactive) and -34.8% (active): M14 melanoma
90% (inactive) and -32.5% (active): NCI-H522 lung
107% (inactive) and -23.4% (active): NCI-H226 lung
98.4% (inactive) and 9.56% (active): RXF 393 renal
90.9% (inactive) and 1.15% (active): K-562 leukemia
112% (inactive) and -1.67% (active): HOP-92 NSCLC
124% (inactive) and -1.43% (active): DU-145 prostate
99.7% (inactive) and 0.749% (active): 786-0 renal
inactive: MDA-MB-231 breast 126% and 14.1% | SF-268 CNS 116% and 10% | SF-295 CNS 15.4% | UACC-257 melanoma 115% and 18.2%
102% (inactive) and -2.31% (active): HOP-62 NSCLC
114% (inactive) and -53.4% (active): COLO 205 colon

NN1CCOC(c2ccccc2)C1 (stereo unspecified)
inactive: NCI-H23 lung 104% | NCI-H226 lung 99.4% | NCI-H322M lung 97.7% | HOP-62 NSCLC 99.6% | NCI-H460 lung 115% | NCI-H522 lung 125% | 786-0 renal 103% | COLO 205 colon 107% | DU-145 prostate 102% | K-562 leukemia 10.3% | MDA-MB-231 breast 99.1% | RXF 393 renal 101% | SF-268 CNS 99.6% | SF-295 CNS 118% | SF-539 CNS 100% | UACC-257 melanoma 103% | M14 melanoma 90.9%

Brc1ccc(SSc2ccc(Br)cc2)cc1
inactive: NCI-H23 lung 72.5% | NCI-H226 lung 93.7% | NCI-H322M lung 91.8% | HOP-62 NSCLC 75.3% | NCI-H460 lung 68.1% | HOP-92 NSCLC 98.4% | NCI-H522 lung 85.2% | 786-0 renal 59% | COLO 205 colon 90.6% | DU-145 prostate 93.6% | K-562 leukemia 89.9% | MALME-3M melanoma 74.8% | RXF 393 renal 74.6% | SF-268 CNS 58.9% | SF-295 CNS 52.2% | SF-539 CNS 56.1% | UACC-257 melanoma 97.7% | M14 melanoma 68.7%

CC(=O)Nc1ccc(S(N)(=O)=O)cc1
inactive: NCI-H23 lung 100% | NCI-H226 lung 107% and 102% | NCI-H322M lung 113% and 92.5% | HOP-62 NSCLC 89.4% and 103% | NCI-H460 lung 102% and 105% | HOP-92 NSCLC 96.6% | NCI-H522 lung 98.3% and 80.4% | 786-0 renal 97.9% and 94.5% | COLO 205 colon 99.7% and 102% | DU-145 prostate 111% and 113% | K-562 leukemia 102% and 110% | MALME-3M melanoma 109% | MDA-MB-231 breast 102% and 119% | RXF 393 renal 115% | SF-268 CNS 105% and 115% | SF-295 CNS 93.8% and 92.8% | SF-539 CNS 100% and 101% | UACC-257 melanoma 88.6% and 94.9% | M14 melanoma 98.6% and 103%

CCCCOc1ccc(Nc2cc(Cl)ccc2C(=O)O)cn1
inactive: NCI-H23 lung 103% and 92.9% | NCI-H226 lung 109% and 97.5% | NCI-H322M lung 110% and 105% | HOP-62 NSCLC 88.4% and 90% | NCI-H460 lung 104% and 99% | NCI-H522 lung 46.4% and 98.2% | 786-0 renal 92% | COLO 205 colon 119% and 103% | DU-145 prostate 120% and 121% | K-562 leukemia 107% and 108% | MALME-3M melanoma 140% and 121% | MDA-MB-231 breast 113% and 111% | RXF 393 renal 130% and 104% | SF-268 CNS 111% and 107% | SF-295 CNS 108% and 109% | SF-539 CNS 99.1% and 97.7% | UACC-257 melanoma 111% and 98.2% | M14 melanoma 101% and 107%

CCOC(=O)c1c(C)cc(=O)oc1C
inactive: NCI-H23 lung 101% | NCI-H226 lung 96.8% | NCI-H322M lung 110% | HOP-62 NSCLC 97.2% | NCI-H460 lung 110% | NCI-H522 lung 115% | 786-0 renal 103% | COLO 205 colon 116% | DU-145 prostate 114% | K-562 leukemia 89% | MALME-3M melanoma 87.7% | MDA-MB-231 breast 96.3% | RXF 393 renal 109% | SF-268 CNS 106% | SF-539 CNS 107% | UACC-257 melanoma 101% | M14 melanoma 98%

CCCCOC(=O)/C=C\C(=O)NC(N)=O
inactive: NCI-H23 lung 85.7% | NCI-H226 lung 96.6% | NCI-H322M lung 96.4% | HOP-62 NSCLC 95.1% | NCI-H460 lung 101% | 786-0 renal 97.4% | COLO 205 colon 87.7% | DU-145 prostate 91.1% | K-562 leukemia 82.3% | MALME-3M melanoma 92.3% | MDA-MB-231 breast 75.5% | SF-268 CNS 96.6% | SF-295 CNS 103% | SF-539 CNS 95.7% | UACC-257 melanoma 77.8% | M14 melanoma 92.1%
active: NCI-H522 lung -30.6% | RXF 393 renal -13.6%

O=c1n(CC2CO2)c(=O)n(CC2CO2)c(=O)n1CC1CO1 (stereo unspecified)
inactive: NCI-H23 lung 69.2% | NCI-H226 lung 80.1% | NCI-H322M lung 70.4% | HOP-62 NSCLC 57% | NCI-H522 lung 45.1% | 786-0 renal 44.7% | COLO 205 colon 74.8% | DU-145 prostate 25.7% | K-562 leukemia 81.3% | MALME-3M melanoma 70.7% | MDA-MB-231 breast 107% | RXF 393 renal 64.2% | SF-268 CNS 47.9% | SF-295 CNS 13.9% | SF-539 CNS 28.6% | UACC-257 melanoma 61.4% | M14 melanoma 61.9%
